Screening results (PubChem)
SKKanGAS inh: SKKanGAS growth inhibition; actives 1.3% (n = 300,000); inhibition, % at 7.5 µM; S. pyogenes SKKanGAS, kanamycin growth, BacTiter-Glo, 6 h;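 active means mean replicate score, as percent of positive control median, at least 50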;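 further: strain carries kanamycin resistance gene driven by streptokinase promoter and grows in 40 µg/ml kanamycin; loss of luminescence reflects streptokinase promoter inhibition or plain growth inhibition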
Mdm2 MdmX PPI: human Mdm2/MdmX binding inhibition; AID 485346; O15151+Q00987; actives 3% (n = 330,000); inhibition, % at 8 µM; SaOS-2 split-luciferase Mdm2/MdmX complementation, luminescence;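 active means inhibition of at least 50% at 8 µM in the primary screen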
Beta cell apopt: beta cell apoptosis inhibition; AID 435005; INS-1E cytokine-induced death, ATP luminescence, 48 h; percent of positive-control rescue, neutral wells zero; actives 0.8% (n = 300,000); protection from apoptosis, % (test concentration not listed);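 active means Every replicate reaches about 75%, or at least half do and their mean reaches it too, limit read from the data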;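 further: higher means more ATP so stronger rescue from cytokine killing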
MPTP block: inhibitors of mitochondrial permeability transition pore. isolated mouse mitochondria, Ca2+ swelling absorbance, 30 min. actives 1.4% (n = 360,000). inhibition, % at 10 µM. AID 602449;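 active means inhibition of 50% or more, scaled per plate between neutral and stimulator controls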
Calb FLC: affects C. albicans growth with fluconazole; C. albicans CaCi-2 (fluconazole-resistant clinical isolate) + fluconazole, Alamar Blue growth, 48 h; growth inhibition, % (no concentration beside the values); actives 0.57% (n = 300,000);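 active means growth inhibition above about 58% in most replicates, limit read from the data, passing the limit was not always enough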;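 further: all wells also contain fluconazole at 8 µg/ml as a sub-toxic cotreatment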
CSC inhib: cancer stem cell inhibition | cancer stem cell-like cells viability, luminescence | inhibition, % at 7.5 µM | actives 1.1% (n = 300,000) | AID 2717; in the data active means inhibition above about 75%; tested in HMLE shEcad cells
Mdm2-MdmX conf: human Mdm2/MdmX binding inhibition, confirmed | shares compounds with Mdm2 MdmX PPI | luminescent assay | inhibition, % at 8 µM | actives 55% (n = 10,000); in the data active means inhibition above about 40%
Full FLuc ctr: full-length luciferase inhibition in Mdm2/MdmX counter-screen; shares compounds with Mdm2 MdmX PPI; SaOS-2 full-length luciferase counterscreen, luminescence; inhibition, % at 8 µM; actives 77% (n = 6,200); AID 504607;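 active means mean inhibition at 8 µM reaching about 37%, which flags the compound as non-specific, limit read from the data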;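 further: p53-null SaOS-2 cells with luciferase driven by a doxycycline-inducible promoter; compound on cells about two nights before reading with doxycycline added after day one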
Rh123 counter: mitochondrial membrane potential, counter-screen; shares compounds with MPTP block; isolated mitochondria, Rhodamine 123 fluorescence; inhibition, % at 10 µM; actives 78% (n = 5,000); AID 624504; in the data active means inhibition above about 22%
MPTP swell DR: dose response confirmation of mitochondrial permeability transition pore inhibitors. shares compounds with MPTP block. isolated mitochondria swelling, absorbance. IC50, µM. actives 58% (n = 780). AID 651561; in the data active means IC50 below about 20 µM
MPTP cs DR: MPTP inhibitor counter-screen activity, dose response; shares compounds with MPTP block; isolated mitochondria counterscreen, fluorescence read-out; IC50, µM; actives 49% (n = 780); AID 651564; in the data active means IC50 below about 80 µM
Of the large screens only hits and unclear results are named; the others gave an inactive call (follow-up assays come after a bar, where shown). Hits are enriched below; roughly 5.4% of the tested compounds scored in any of these assays.

O=C1C=CC(=Nc2ccc3c(c2)Cc2cc(F)ccc2-3)O1	none (no result: SKKanGAS inh, Mdm2 MdmX PPI, Beta cell apopt, Calb FLC, CSC inhib)
c1ccc(-[n+]2nc(Nc3cccc4ccccc34)sc2-c2c3ccccc3cc3ccccc23)cc1	Mdm2 MdmX PPI 65, Beta cell apopt 117, MPTP block 98 (no result: SKKanGAS inh, Calb FLC) | Mdm2-MdmX conf 80 | Full FLuc ctr inactive | Rh123 counter 93
Cc1ccccc1-c1nc(CN2CCC(C(=O)NC3CCN(Cc4ccccc4)CC3)CC2)c(C)o1	Mdm2 MdmX PPI 98.7, MPTP block 67.9 | Mdm2-MdmX conf 58.2 | Full FLuc ctr 75.5 | Rh123 counter inactive | MPTP swell DR inactive | MPTP cs DR 75.1
CC(OC(=O)c1cc(Br)ccc1O)C(=O)Nc1ccc(S(=O)(=O)N2CCCC2)cc1 (configuration not stated)	Mdm2 MdmX PPI 63.3, MPTP block 87.0 (no result: Calb FLC) | Mdm2-MdmX conf 43.4 | Full FLuc ctr 73.0 | Rh123 counter 90.7
CC(=O)NC(c1ccccc1)c1nc(-c2cc(F)cc(F)c2)cs1 (configuration not stated)	none (no result: SKKanGAS inh, Mdm2 MdmX PPI, Beta cell apopt, Calb FLC, CSC inhib)
CC(C)N(CC#CCC(O)(c1ccccc1)C1CCCC1)CCO (configuration not stated)	none
O=C(CNC(=O)c1cccs1)NCCc1ccco1	none (no result: SKKanGAS inh, Calb FLC)
O=C(Nc1ccc(C(F)(F)F)cc1)c1cc(-c2cccnc2)nc2ccc(Br)cc12	Mdm2 MdmX PPI 57.5, MPTP block 78.0 | Mdm2-MdmX conf inactive | Rh123 counter inactive | MPTP swell DR 13 | MPTP cs DR 7.14
Cc1cc(NCCCCO)n2c(nc3ccccc32)c1C#N	none
COC(=O)c1ccc2c(c1)C(C)(C)C(/C=C/c1ccccc1O)=[N+]2C	Mdm2 MdmX PPI 71, MPTP block 75, CSC inhib 78 | Mdm2-MdmX conf 100 | Full FLuc ctr 52 | Rh123 counter inactive
CCN(Cc1ccccc1)S(=O)(=O)c1ccc(C(=O)N(CCCN(C)C)c2nc3cc(OC)ccc3s2)cc1	Mdm2 MdmX PPI 50.4, MPTP block 65.2 | Mdm2-MdmX conf inactive | Rh123 counter inactive | MPTP swell DR inactive | MPTP cs DR 30.5
CN(C)CCCN(C(=O)c1cc2cc([N+](=O)[O-])ccc2s1)c1nc2cc3c(cc2s1)OCCO3	Mdm2 MdmX PPI 96.8, MPTP block 82.9 (no result: Beta cell apopt) | Mdm2-MdmX conf 65.1 | Full FLuc ctr 77.2 | Rh123 counter inactive
CC1CCC(C(C)C)C(OC(=O)Cn2c(-c3ccc(Cl)cc3)[n+](C)c3ccccc32)C1 (configuration not stated)	Mdm2 MdmX PPI 100, Beta cell apopt 100, MPTP block 54 | Mdm2-MdmX conf 96 | Full FLuc ctr 52 | Rh123 counter 79
C=C1C(=O)[C@]23C[C@H]1CCC2[C@]1(C)CCC[C@@](C)(C(=O)O)C1C[C@@H]3O (some centres not stated)	none (no result: SKKanGAS inh, Mdm2 MdmX PPI, Beta cell apopt, Calb FLC, CSC inhib)
COc1ccc(C2CC(c3ccccc3Cl)=NN2c2ccc(S(N)(=O)=O)cc2)cc1 (configuration not stated)	none (no result: SKKanGAS inh, Beta cell apopt, Calb FLC, CSC inhib)
